According to PubChem BioAssay:
The source made the active and inactive calls.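 The calls were made as follows: active = compounds giving at least 50% inhibition in the cell-based MKP-3 phosphatase rescue imaging test; inactive = the rest.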

Tested on: not listed separately
Test: DUSP6 inhibitors restoring Erk phosphorylation by chemical complementation, primary imaging in DUSP6-transfected HeLa (AID 609);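 as to inhibition: phospho-Erk level distribution per well compared with pooled transfected vehicle control wells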
Details: HeLa MKP-3 transfected, phospho-Erk imaging KS statistic; measured here: nuclear pErk red intensity z-score; at 10 µM; stronger effect = higher value; cells stimulated with TPA for 15 min

| SMILES | z-score |
| --- | --- |
| Cn1c(=O)c2c3c(sc2n2c(SCC(N)=O)nnc12)CC(C(C)(C)C)CC3 (configuration not stated) | 0.675 |
| CCOc1cccc(-c2nn3c(-c4ccccn4)nnc3s2)c1 | 0.934 |
| Cn1c(=O)n(C)c2cc(C(=O)c3ccccc3)ccc21 | -1.62 |
| CCC(=O)OC1=C2C(=Nc3c(c(=O)n(C)c(=O)n3C)C2c2ccccc2)c2ccccc21 (configuration not stated) | 0.679 |
| Cc1ccsc1C1NC(=O)c2c(sc3c2CCCC3)N1 (configuration not stated) | 1.02 |
| CCCCc1ccc(NC(=O)CSC2=C(C#N)C(c3ccco3)C3=C(CCCC3=O)N2)cc1 (configuration not stated) | -0.943 |
| CCCCNc1nc2c(c(=O)n(C)c(=O)n2C)n1Cc1cccc(OC)c1 | -1.15 |
| Cc1c(CCC#N)c(N2CCCCC2)n2c(nc3ccccc32)c1C#N | -0.217 |
| CN(C)C/C(Cl)=C(\Cl)c1ccccc1 | 0.439 |
| CC(C)Cc1nc(N2CCCCC2)c(C#N)c2c1CCC2 | -0.497 |
| CCCCCc1nc2sc3c(c2c(=O)n1N)CCC3 | 1.67 |
| CCOC(=O)Cn1c(SC)nc2sc3c(c2c1=O)CC(C)(C)OC3 | -0.342 |
| Cc1ccc(SCc2nnc(N)s2)cc1 | 0.564 |
| CC(C)Cc1nc(N2CCOCC2)c(C#N)c2c1CCC2 | 0.0727 |
| CCOc1ccc(Cn2c(O)cc(=O)[nH]c2=O)cc1 | -0.603 |
| Cc1ccc(S(=O)(=O)NC(=O)NCc2ccc3c(c2)OCO3)cc1 | -0.563 |
| CCCCn1c(-c2ccc(Cl)cc2)nc2c(=O)n(C)c(=O)[nH]c21 | 1.4 |
| CCCCNC(=O)C(C#N)c1nc2ccccc2nc1N1CCN(Cc2ccc3c(c2)OCO3)CC1 (configuration not stated) | 1.27 |
| c1ccc(-c2nnc3sc(Cc4cccs4)nn23)cc1 | -0.974 |
| CC(=O)C1=C(O)C(=O)N(c2cccc(C(=O)O)c2)C1c1ccc(F)cc1 (configuration not stated) | 1.35 |
| Cc1ccc(OCc2nnc(NC(=O)c3ccco3)s2)c(C)c1 | 0.0542 |

Target: Dual specificity protein phosphatase 6 (Homo sapiens) (UniProt Q16828)
Test: as above
Details: HeLa MKP-3 transfected, phospho-Erk imaging KS statistic; at 10 µM; stronger effect = higher value; cells stimulated with TPA for 15 min

Sequence of Dual specificity protein phosphatase 6 (Homo sapiens) (Q16828 whole entry, looked up): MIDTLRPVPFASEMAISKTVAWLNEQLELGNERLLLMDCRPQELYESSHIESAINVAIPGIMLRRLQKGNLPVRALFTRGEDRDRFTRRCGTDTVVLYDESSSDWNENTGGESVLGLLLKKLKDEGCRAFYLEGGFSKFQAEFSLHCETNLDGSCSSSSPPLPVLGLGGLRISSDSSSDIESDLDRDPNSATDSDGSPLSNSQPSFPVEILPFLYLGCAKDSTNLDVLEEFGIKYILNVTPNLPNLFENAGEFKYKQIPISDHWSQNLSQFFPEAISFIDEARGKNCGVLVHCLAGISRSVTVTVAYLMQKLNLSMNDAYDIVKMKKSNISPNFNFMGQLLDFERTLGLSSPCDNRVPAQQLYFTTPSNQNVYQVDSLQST

| SMILES | inhibition |
| --- | --- |
| Cc1nc(NS(=O)(=O)c2ccccc2)sc1NC(=O)OCCN(C)C | 24.3% (inactive) |
| Cn1c(=O)n(CCc2ccccc2)c(=O)c2c1ncn2Cc1ccccc1 | -6.48% (inactive) |
| CC(C)OC(=O)c1nn2c(C(F)(F)F)cc(-c3ccc(Br)o3)nc2c1Br | -9.7% (inactive) |
| CCCc1nn(C)c2c1C(c1cccnc1)C(C#N)=C(N)O2 (configuration not stated) | 9.61% (inactive) |
| Cc1ccccc1NC(=O)NCCc1nc2ccccc2[nH]1 | -11% (inactive) |
| Nc1c(Br)cc2oc(-c3ccccc3)nc2c1Br | 6.51% (inactive) |
| CCCc1[nH]nc2c1C(c1c(C)nn(-c3ccccc3)c1Cl)C(C#N)=C(N)O2 (configuration not stated) | 12.7% (inactive) |
| COC(=O)c1c(NC(=O)c2nn(C)cc2Cl)sc2c1CCCC2 | 2.46% (inactive) |
| Cc1cc(=O)oc(C)c1C(=O)Nc1cccc2nonc12 | -4.7% (inactive) |
| CC(C)c1nc(N2CCOCC2)c(C#N)c2c1CCC2 | 10.5% (inactive) |
| CCOC(=O)c1c(C)n(C)c2ccc(OC)c(NC(=O)CN3CCN(Cc4ccccc4)CC3)c12 | -6.59% (inactive) |
| CC(C)CC(NC(=O)OC(C)(C)C)C(=O)NCc1ccccc1 (configuration not stated) | 5.57% (inactive) |
| O=c1[nH]nc2n1CCCCC2 | 7.73% (inactive) |
| Cc1ccc(N(CN2C(=O)NC(C)(C)C2=O)CN2C(=O)NC(C)(C)C2=O)cc1 | 2.71% (inactive) |
| CC1CN(C2CCN(S(=O)(=O)c3ccc4ccccc4c3)CC2)CC(C)O1 (configuration not stated) | -0.159% (inactive) |
| CC(C)(C)C1CCC2(CC1)C(C#N)=C(SCC(=O)Nc1ccccc1)NC(=O)C2C#N (configuration not stated) | 9.39% (inactive) |
| CCOC(=O)c1cc2c(=O)n3cccc(C)c3nc2n(Cc2cccnc2)c1=N | 4.25% (inactive) |
| OC(CNCCCN1CCCCC1)COc1ccccc1 (configuration not stated) | 17% (inactive) |
| Cc1ccc(-c2ccccc2NC(=O)C2C3C=CC(C3)C2C(=O)O)o1 (configuration not stated) | 14% (inactive) |
| Cn1c(=O)c2c3c(sc2n2c(SCC(N)=O)nnc12)CC(C(C)(C)C)CC3 (configuration not stated) | 3.56% (inactive) |
| CCOc1cccc(-c2nn3c(-c4ccccn4)nnc3s2)c1 | -9.66% (inactive) |
| Cn1c(=O)n(C)c2cc(C(=O)c3ccccc3)ccc21 | 20.2% (inactive) |
| CCC(=O)OC1=C2C(=Nc3c(c(=O)n(C)c(=O)n3C)C2c2ccccc2)c2ccccc21 (configuration not stated) | 1.9e-07% (inactive) |
| Cc1ccsc1C1NC(=O)c2c(sc3c2CCCC3)N1 (configuration not stated) | -18.6% (inactive) |
| CCCCc1ccc(NC(=O)CSC2=C(C#N)C(c3ccco3)C3=C(CCCC3=O)N2)cc1 (configuration not stated) | 7.42% (inactive) |
| CCCCNc1nc2c(c(=O)n(C)c(=O)n2C)n1Cc1cccc(OC)c1 | -5.62% (inactive) |
